From PubChem
This is a sample that favours compounds with a hit; in the whole collection about 21% have one here.
D3 antag: antagonists of human D3 dopamine receptor; D3R cells, DiscoveRx beta-arrestin luminescence, antagonist mode; stronger effect = lower value; 360,000 compounds, 2.5% hits; P35462; max response, negative = inhibition, %; AID 652054; in the data active = max response below about -50%; inconclusive = no clear call, values can overlap the other calls
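Cells expressing the human receptor were seeded at 1500 cells/well, incubated overnight at 37 degrees C in 5% CO2, then exposed to library compounds with dopamine controls for 90 minutes at 37 degrees C before luminescent detection.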
DRD3 agonist: activates the human D3 dopamine receptor | D3R DiscoveRx beta-arrestin cells, luminescence, 90 min | max activation, % | 410,000 compounds, 0.58% hits | AID 652048; in the data active = max activation above about 30%
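Agonist mode: compounds and dopamine controls were applied to plated cells for 90 min at 37 degrees C after an overnight attachment at 1500 cells/well. Luminescent read-out followed 30 - 60 minutes at room temperature with DiscoveRx detection reagent.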
ClpP mod: qHTS Assay for Activators of ClpP. AID 651965, 2013. ATP-dependent Clp protease proteolytic subunit (Bacillus subtilis (strain 168)), P80244. purified B. subtilis ClpP, FRET peptide cleavage, 20 min. 340,000 compounds, 1.9% hits. Potency, µM (doses to about 57.5 µM); active = well fitted falling curve with a large enough effect; inconclusive = small, poorly fitted or top-dose-only effect; inactive = no such curve, though single readings can be large or run the other way; also: the source files actives as falling curves though it sought activators and does not explain the sign; nearly all actives have a fitted effect of over 65% in size
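Buffer: 100 mM Tris/HCl pH8, 100 mM KCl, 0.05% low protease BSA, 2.5% glycerol, 0.01% Tween-20. ClpP 10 microg/mL final; 20 min RT; delta FRET normalized to ADEP and DMSO controls.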
TDP1 cell CPT: DT40-hTDP1 cell growth loss with CPT; Potency, µM (doses to about 46.2 µM), most hits filed as inhibitors; 420,000 compounds, 12% hits; chicken DT40 Tdp1-/-;hTDP1 cells + 20 nM CPT, ATP luminescence, 48 h; also: nearly all actives have a fitted effect of over 55% in size
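Chicken DT40 Tdp1-/- cells stably complemented with human TDP1 were seeded at 400 cells/well in medium containing 20 nM camptothecin, exposed to pin-transferred compounds, and grown at 37 °C for at least 48 hr. Viability was read as ATP luminescence.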
IL-1B inflam inh: inhibitors of inflammasome signaling (IL-1 beta secretion); activity change, % at 57.5 µM; 360,000 compounds, 4.7% hits; THP-1 LPS/ATP IL-1B secretion, AlphaLISA, 16 h; stronger effect = lower value; in the data active = activity change below about -50%; inconclusive = mostly about -30% to -49%
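THP-1 cells pretreated 1 hr with compounds (up to 57.5 uM final), then stimulated with LPS (250 ng/mL final) plus ATP (1.25 mM final); secreted IL-1B measured by AlphaLISA after 16 hr, decreased signal indicating inhibition.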
TDP1 cell noCPT: qHTS for Inhibitors of human tyrosyl-DNA phosphodiesterase 1 (TDP1): qHTS in cells in absence of CPT; DT40 Tdp1-/- hTDP1 cells, no CPT, ATP luminescence, 48 h; Potency, µM (doses to about 46.2 µM), hits mostly inhibitors; 420,000 compounds, 15% hits; AID 686978, 2013; also: nearly all actives have a fitted effect of over 55% in size
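Chicken DT40 Tdp1-/- cells complemented with human TDP1, screened without camptothecin (DMSO vehicle only), 400 cells/well. Compounds pin-transferred, cells incubated at 37 °C for at least 48 hr. Growth read as ATP-dependent luminescence (CellTiter-Glo, 30 min at RT).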
Hits are given with their value; 0 = inactive; ? = inconclusive; - = no result given; ! = not confirmed by another sample. Unless noted, calls follow the shape of the dose curve; as a rule, active = well fitted inhibition curve with a large enough effect; inconclusive = small, poorly fitted or top-dose-only effect; inactive = flat fitted curve, though single readings scatter.

SMILES | D3 antag | DRD3 agonist | ClpP mod | TDP1 cell CPT | IL-1B inflam inh | TDP1 cell noCPT
CC(=O)[C@H]1CC[C@H]2[C@@H]3CC[C@@H]4C[C@H](O)CC[C@]4(C)[C@H]3CC[C@]12C | - | 0 | - | 0 | - | 0
C[C@]12CCC3[C@@H](CC[C@H]4C[C@@H](O)CC[C@]34C)C1CCC2=O (stereo partly specified) | 0 | 0 | - | ? | 0 | ?
COc1ccc(CNCCc2ccccc2F)c(OC)c1C | 0 | 0 | 0 | 15µM | -65 | 23µM
C=CC[C@@H](CC(=O)N(CCO)Cc1ccccc1)C(=O)NC[C@@H](OC(=O)[C@@H](CC=C)CC(=O)OC(C)(C)C)c1ccccc1 | 0 | 0 | 0 | ? | ? | ?
CCCc1nc2ccccc2c(=O)n1-c1ccccc1OC | 0 | 0 | 0 | ? | 0 | 21µM
CC(C)CN1CC2(CCN(C(=O)c3ccncc3)CC2)C1 | - | - | - | 0 | - | 0
O=C(Oc1ccc(Cl)c2cccnc12)N1CCCCCC1 | 0 | 0 | ? | 0 | 0 | 0
C[C@@H]1CC2(CCCC[N+]2(C)C)C[C@H]1C | 0 | 0 | - | 0 | 0 | 0
Fc1ccccc1CNCCc1c[nH]c2ccccc12 | ? | 0 | - | 16µM | 0 | ?
OC(CNCCc1c[nH]c2ccccc12)c1ccccc1 (stereo unspecified) | 0 | 0 | - | 0 | -57 | 0
CCN1C(=O)c2ccccc2Sc2ccc(NC(=O)Nc3ccc(Br)c(C)c3)cc21 | - | 0 | 0 | ? | - | ?
O=c1[nH]c(=S)n(CCC2=CCCCC2)c(O)c1/C=N/Nc1ccccc1 | 0 | 0 | 0 | 0 | 0 | 0
C[C@@H]1CC[C@H]2[C@@H](C)C(=O)O[C@@H]3O[C@@]4(C)CC[C@@H]1[C@]32OO4 | 0 | 0 | 0 | 0.65µM | 0 | 4.1µM
COc1ccccc1-n1c(Cc2ccccc2)nc2ccccc2c1=O | 0 | 0 | 0 | 0 | ? | 0
CCOc1ccc(/C=C/C(=O)C(C(N)=O)=C2SCCS2)cc1 | 0 | 0 | 0 | ? | 0 | ?
CC(=O)O[C@@H]1[C@H]2CC[C@@H]3[C@]1(C[C@@H](OC(C)=O)[C@@]1(O)C([C@@H]4O[C@@H]4C1(C)C)[C@]3(C)O)C[C@@]2(C)O (stereo partly specified) | 0 | 0 | 0 | 0 | 0 | 0
O=c1cccc2n1CC1CC2CN(S(=O)(=O)c2ccc(F)cc2)C1 (stereo unspecified) | 0 | 0 | - | 0 | 0 | 0
CCCCOc1ccc(CCN)cc1Cl | 0 | 0 | 0 | 2.3µM | -69 | 2.1µM
CC1=C(N2CC2)C(=O)C(CO)=C(N2CC2)C1=O | -95.6 | 0 | 0 | 0.0259µM | -99.4 | 0.0291µM
CC(C)N1C(=O)/C(=C/C=C/c2ccco2)C(=O)N(Cc2ccco2)C1=O | 0 | 0 | 0 | 16µM | -106 | 15µM
O=C(Nc1ccccc1)N1CC2(CCN(C(=O)Oc3ccccc3)CC2)C1 | - | - | - | 0 | - | 0
C[n+]1ccc(-c2cc[n+](C)cc2)cc1 | 0 | 0 | 0 | 0 | 0 | 0
O=C1NC(=O)C2(Cc3c(nc4ccccn4c3=O)N3CCCCCC32)C(=O)N1Cc1ccccc1 (stereo unspecified) | 0 | 0 | 0 | 21µM | 0 | 23µM
COc1nc(N)nc2c1ncn2[C@@H]1O[C@H](CO)[C@@H](O)[C@@H]1O | - | 0 | - | ? | - | 0
COc1ccc(CNCCc2c[nH]c3ccccc23)c(OC)c1C | -71 | 0 | 0 | 5.8µM | - | 7.3µM
SMILES | D3 antag | DRD3 agonist | ClpP mod | TDP1 cell CPT | IL-1B inflam inh | TDP1 cell noCPT
COc1ccc(NC(=O)CN2C3CCC2CC(O)(c2cccnc2)C3)cc1OC (stereo unspecified) | 0 | 0 | 0 | 0 | 0 | 0
COc1cccc(CN2CCN(C(=O)COc3ccc4ccccc4c3)CC2)c1 | 0 | 0 | 0 | ? | 0 | ?
COc1ccc(CN2CCN(C(=O)Cn3c(=O)oc4cc(Cl)ccc43)CC2)c(OC)c1OC | 0 | 0 | 0 | 10µM | 0 | ?
O=c1[nH]c(=S)n(CCC2=CCCCC2)c(O)c1C=NC1CCN(Cc2ccccc2)CC1 | 0 | 0 | 0 | 21µM | 0 | ?
CCCCn1c(O)c(C(C)=NCc2ccco2)c(=O)[nH]c1=O | 0 | 0 | 0 | 0 | 0 | 0
CCOC(=O)[C@]12Cc3ccccc3[C@H]1N(C)C(=O)c1cc(OC)ccc12 | ? | 0 | 0 | 23µM | -116 | 15µM
C[C@H]1C[C@H]2[C@@H]3CCC4=CC(=O)C=C[C@]4(C)[C@@]3(F)[C@@H](O)C[C@]2(C)[C@@]1(O)C(=O)CCl | - | 0 | - | 0 | - | 0.053µM
CCN(CC)c1ccc(/C=C2/C(=O)NC(=O)N(Cc3ccco3)C2=O)cc1 | 0 | 0 | 0 | 0 | -64 | 0
CCOC(=O)[C@]12Cc3c(cc(OC)c(OC)c3OC)[C@H]1N(C)C(=O)c1cc(OC)ccc12 | 0 | 0 | 0 | 10µM | -74 | 9.2µM
O=C1NC(=O)N(CCc2ccc(F)cc2)C(=O)/C1=C/c1ccco1 | 0 | 0 | - | ? | -53 | ?
Cc1cccc(NC(=O)C2CCCN(S(=O)(=O)c3ccc4c(c3)oc(=O)n4C)C2)c1 (stereo unspecified) | 0 | 0 | 0 | ? | 0 | ?
CC(C)N1CCOC(c2ccc(O)c(O)c2)C1 (stereo unspecified) | 0 | 95 | 0 | ? | 0 | 0
COC(=O)C(Cc1ccc(N(CCCl)CCCl)cc1)N=Cc1ccccc1O (stereo unspecified) | ? | 0 | - | 0.12µM | -97 | 0.082µM
CN(C)[C@@H]1C(=O)C(C(N)=O)=C(O)[C@@]2(O)C(=O)C3=C(O)c4c(O)ccc(Cl)c4[C@@](C)(O)[C@H]3C[C@@H]12 | 0 | 0 | 0 | 15µM! | 0 | ?
CCS(=O)(=O)NCc1nnc2n1-c1ccc(Br)cc1C(c1ccccc1Cl)=NC2 | 0 | 0 | 0 | 0 | 0 | 0
Cc1ccc(/C=C2\C(=O)NC(=S)N(c3ccc(F)cc3)C2=O)o1 | 0 | 0 | 0 | 7.3µM | 0 | 15µM
COC(=O)C1=C(c2ccc(F)cc2OCc2ccccc2)C[C@@H]2CC[C@H]1N2C | -56 | 0 | 0 | 23µM | 0 | 16µM
CCCNC(=O)c1cc2c(c(-c3cccc(-c4cc5ccccc5o4)c3)n1)[C@@H](CCO)N(C(=O)NC(C)C)C2 | 0 | 0 | 0 | ? | 0 | ?
O=C(c1cnccn1)N1CCC2(CC1)CN(Cc1ccncc1)C2 | - | - | - | 0 | - | 0
O=c1cccc2n1CC1CC2CN2CCCCC12 (stereo unspecified) | - | - | - | 0 | - | 0
O=C(NCc1ccccc1)c1cccc(Nc2nc3ccccc3n3nnnc23)c1 | - | 0 | ? | 21µM | - | 15µM
CCOc1cc2c(cc1OCC)-n1cccc1C(c1cc(OC)ccc1F)NC2 (stereo unspecified) | 0 | 0 | 0 | 18µM | 0 | 16µM
CC12CCC(=O)C=C1CCC1C2CCC2(C)C1CCC2(O)CC#N (stereo unspecified) | 0 | 0 | - | 0 | 0 | ?
CC(N)[C@@H](O)c1ccccc1 (stereo partly specified) | - | - | - | 0 | - | 0
O=C(C[N+]12CCC(CC1)C(C(O)(c1ccccc1)c1ccccc1)C2)c1ccc(Br)cc1 (stereo unspecified) | 0 | 0 | 0 | 14.6µM | -59.2 | 7.31µM
